About 83,000 compounds went through this panel and 20% of them were active in at least one assay; those are over-represented in the sample as a whole.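 96-well plates, one dose, 48 hours. Percent growth reported; active if below 10.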 Values without a mark were called inactive. The source made the active and inactive calls.
Tests used:
Experiment in all cases: NCI-60 one-dose screen, 48 h (100 = growth as untreated, 0 = no growth, -100 = all killed)
Settings in all cases: 10 µM
NCI-H23 lung = system: NCI-H23 lung
NCI-H226 lung = system: NCI-H226 lung
NCI-H322M lung = system: NCI-H322M lung
HOP-62 NSCLC = system: HOP-62 NSCLC
NCI-H460 lung = system: NCI-H460 lung
HOP-92 NSCLC = system: HOP-92 NSCLC
NCI-H522 lung = system: NCI-H522 lung
A549/ATCC NSCLC = system: A549/ATCC NSCLC
786-0 renal = system: 786-0 renal
COLO 205 colon = system: COLO 205 colon

SMILES	growth (NCI-H23 lung)	growth (NCI-H226 lung)	growth (NCI-H322M lung)	growth (HOP-62 NSCLC)	growth (NCI-H460 lung)	growth (HOP-92 NSCLC)	growth (NCI-H522 lung)	growth (A549/ATCC NSCLC)	growth (786-0 renal)	growth (COLO 205 colon)
O=C1NC(=NC23CC4CC(CC(C4)C2)C3)N/C1=C\c1ccc2ncccc2n1	-53.7% (active)	-15.6% (active)	-10.2% (active)	-5.42% (active)	-8.97% (active)	-14.6% (active)	-20.6% (active)	2.65% (active)	2.78% (active)	-19.3% (active)
CN1CCN(c2ccc(Nc3nc(N4CCN(S(=O)(=O)c5ccc(Cl)cc5)CC4)c4sccc4n3)cc2)CC1	46.6%	-22.2% (active)	74.5%	71.4%	-70.6% (active)	69.1%	-82.7% (active)	22%	-62.9% (active)	-77.9% (active)
COc1cc(/C=C/C(=O)c2ccc(NC(=O)CSc3nnc(-c4c[nH]c5ccccc45)n3-c3ccccc3)cc2)cc(OC)c1OC	47.7%	69.9%	90.5%	101%	91.2%	105%	90.5%	106%	96.1%	102%
O/N=C(\CSc1nnc(-c2c[nH]c3ccccc23)n1-c1ccccc1)c1ccc(Cl)cc1	47.3%	14.3%	-49.3% (active)	-64.1% (active)	10.5%	-8.42% (active)	12.4%	21.5%	34.1%	10.2%
CCCCOc1ccc(Nc2nc3ccccc3nc2Nc2ccc(OCCCC)cc2)cc1	82.6%	96.6%	106%	98.9%	60.1%	97.4%	88.5%	89.4%	72.1%	116%
O=C1CCC(N2Cc3cc(CC(=O)Nc4ccc(N5CCCCC5)cc4)ccc3C2=O)C(=O)N1 (stereo not given)	93.8%	16.3%	56.6%	23.5%	98.6%	-5.24% (active)	65.3%	68.3%	42.5%	37.5%
C=CC(=O)Nc1ccc(C(=O)/C=C/c2ccc(N(C)CCF)cc2)c(O)c1	-26.7% (active)	-11% (active)	25.6%	-27.5% (active)	-9.21% (active)	-3.32% (active)	-76.9% (active)	-60.7% (active)	-42.2% (active)	-69.1% (active)
COc1ccc2cc([C@H](C)C(=O)NCc3ccccc3)ccc2c1	33.6%	59.5%	49.7%	41.8%	17.7%	104%	-5.33% (active)	59.7%	59.7%	0.915% (active)
COc1cnc2c(c1)C(=O)c1c-2n(CCCNCCO)c(=O)c2cc(OC)c(OC)cc12	3.38% (active)	15.4%	30.9%	12.1%	10.2%	54.4%	15.1%	43%	-11.9% (active)	15.4%
COc1ccc(-c2c(N)c(=O)n(C)c3ccccc23)cc1	67.7%	46.5%	77%	75.3%	88.1%	9.05% (active)	61.1%	92.1%	73.5%	103%
CC(C)C(=O)Nc1ccc(C(=O)NC(=S)Nc2ccc(C(=O)O)cc2)cc1	101%	95.6%	105%	102%	102%	108%	90.6%	110%	102%	105%
O=C(N/N=C/c1ccc(B(O)O)o1)c1[nH]c2ccc(Br)cc2c1-c1ccccc1	24%	38.2%	61.2%	44.3%	11%	58.9%	-51% (active)	31.1%	41.6%	-43.2% (active)
Cc1cc2nc3c4ccccc4n(CCO)c3nc2cc1C	60.1%	69.7%	92.4%	68.8%	98.3%	34.9%	78.8%	97.6%	12.1%	106%

From PubChem BioAssay (NCI)
